Test [1] can be described thus: HepG2 liver cancer cell viability effects, profiling panel, resazurin fluorescence, 24 h, PK04 Diversity Set (AID 1172). The conditions noted are these: higher = more signal.
Test [2] is described as follows: basal S. cerevisiae growth modulation, no modifier, primary screen, OD600, strain BY4716, 24 h, basal condition (AID 1173). As to conditions: OD600, 24 h, higher = more signal, called active from +8 up or from −8 down.
A short description of test [3]: MM1S myeloma cell viability, profiling panel, resazurin fluorescence, basal, 24 h, PK04 Diversity Set (AID 1174).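 Further: MM1S multiple myeloma cell line.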 The conditions noted are these: higher = more signal, called active from +8 up or from −8 down.
The target in test [4] is Dihydroorotate dehydrogenase (quinone), mitochondrial (Plasmodium falciparum (isolate 3D7)) (UniProt Q08210). Description: PfDHODH enzyme inhibitors, primary screen, biochemical, C-terminal His tag, absorbance 600 nm (AID 1175).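 Further: recombinant parasite enzyme with a five histidine tag at its C terminus.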 As to conditions: DCIP absorbance 600 nm, higher = more signal, called active from +8 up or from −8 down.
Test [5] can be described thus: P. aeruginosa biofilm formation inhibitors, primary screen, strain PAO1, LB-PBS medium, absorbance 600 nm (AID 1176). The conditions noted are these: P. aeruginosa PAO1 growth/biofilm, A600, 12 h; higher = more signal.
Test [6] is described as follows: S. cerevisiae RM11-1a growth modifiers, primary screen, strain RM11-1a, OD600, basal, 24 h (AID 1177).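 Further: cultures grown under basal conditions with no added stressor.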 As to conditions: OD600, 24 h, higher = more signal, called active from +8 up or from −8 down.
The nature of test [7]: E. coli acrAB mutant growth effects, primary screen, E. coli filamentation inducers, strain DRC39, OD650, 24 h (AID 1178).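 Further: growth measured as culture turbidity by optical density at 650 nm.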 As to conditions: higher = more signal, called active from +8 up or from −8 down.
Test [8] can be described thus: E. coli acrAB mutant growth effects, primary screen, E. coli filamentation inducers, strain DRC39, OD650, 48 h (AID 1179).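 Further: screen aims at cell division blockers that make cells filament.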 As to conditions: E. coli DRC39 delta-acrAB growth, higher = more signal, called active from +8 up or from −8 down.
The nature of test [9]: RPMI8226 myeloma cell viability, profiling panel, resazurin fluorescence, basal, 24 h, PK04 Diversity Set (AID 1180).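 Further: RPMI8826 multiple myeloma cell line at 5000 cells per well.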 The conditions noted are these: higher = more signal.
Test [10] has as its target E3 ubiquitin-protein ligase XIAP (Homo sapiens) (UniProt P98170). Briefly: XIAP binders, primary screen, biophysical, small-molecule microarray, fluorescence 635 nm (AID 1181).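 Further: score merges 667 nm emission and signal to noise over triplicate slides.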 The conditions noted are these: small-molecule microarray binding, higher = more signal.
Test [11] has as its system XIP peptide (Xip251-270) binding. Briefly: small-molecule binders of XIP peptide, primary screen, biochemical, small-molecule microarray, fluorescence 635/667 nm, 0.1 µg/mL protein (AID 1182). As to conditions: fluorescent protein binding, 635 nm, higher = more signal, called active from +8 up or from −8 down.
The subject of test [12] is XIP peptide (Xip251-270). Description: small-molecule binders of XIP peptide, primary screen, biochemical, small-molecule microarray, fluorescence 635/667 nm, 0.5 µg/mL protein (AID 1183). As to conditions: small-molecule microarray binding, fluorescence 635 nm; higher = more signal.
Test [13] can be described thus: Plasmodium falciparum growth inhibition, primary screen, strain 3D7, DAPI fluorescence, 100 nL (AID 1184).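 Further: parasites grown inside human red blood cells in medium with human serum.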 As to conditions: P. falciparum 3D7 growth, 3 d, higher = more signal.
Test [14] deals with Homeobox protein Hox-A13 (Mus musculus) (UniProt Q62424). Description: inhibitors of HoxA13-DNA binding, primary screen, biochemical, fluorescence polarization, labeled oligonucleotide (AID 1185). The conditions noted are these: 15 min, higher = more signal, called active from +8 up or from −8 down.
A short description of test [15]: inhibitors of hydroxyurea-induced Chk1 phosphorylation, primary screen, imaging, HeLa, phospho-Chk1 antibody, percent positive cells (AID 1186). The conditions noted are these: hydroxyurea-induced phospho-Chk1 immunofluorescence imaging, higher = more signal.
A short description of test [16]: inhibitors of hydroxyurea-induced Chk1 phosphorylation, primary screen, imaging, HeLa, phospho-Chk1 nuclear intensity (AID 1187). As to conditions: hydroxyurea-induced phospho-Chk1 immunofluorescence imaging, higher = more signal.

The structures appear in SMILES notation. Activity calls are given as the source filed them. Unless noted, how the calls were made is not given here.

Sequence of Dihydroorotate dehydrogenase (quinone), mitochondrial (Plasmodium falciparum (isolate 3D7)) (Q08210 whole entry, looked up): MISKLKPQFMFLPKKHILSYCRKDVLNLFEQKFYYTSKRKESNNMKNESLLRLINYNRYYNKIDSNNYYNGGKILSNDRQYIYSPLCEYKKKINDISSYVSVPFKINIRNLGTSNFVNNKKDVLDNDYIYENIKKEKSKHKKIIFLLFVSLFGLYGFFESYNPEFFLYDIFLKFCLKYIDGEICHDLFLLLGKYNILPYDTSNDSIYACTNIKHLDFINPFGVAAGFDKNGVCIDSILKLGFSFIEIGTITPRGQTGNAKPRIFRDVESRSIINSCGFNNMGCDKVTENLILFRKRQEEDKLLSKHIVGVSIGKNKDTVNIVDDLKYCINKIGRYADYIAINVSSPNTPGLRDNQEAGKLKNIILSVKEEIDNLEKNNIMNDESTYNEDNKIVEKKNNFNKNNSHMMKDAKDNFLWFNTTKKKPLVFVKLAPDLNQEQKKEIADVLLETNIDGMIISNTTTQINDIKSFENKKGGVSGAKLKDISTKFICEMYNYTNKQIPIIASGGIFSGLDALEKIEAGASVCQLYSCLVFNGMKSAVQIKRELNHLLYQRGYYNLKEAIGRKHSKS
Sequence of Homeobox protein Hox-A13 (Mus musculus) (Q62424 whole entry, looked up): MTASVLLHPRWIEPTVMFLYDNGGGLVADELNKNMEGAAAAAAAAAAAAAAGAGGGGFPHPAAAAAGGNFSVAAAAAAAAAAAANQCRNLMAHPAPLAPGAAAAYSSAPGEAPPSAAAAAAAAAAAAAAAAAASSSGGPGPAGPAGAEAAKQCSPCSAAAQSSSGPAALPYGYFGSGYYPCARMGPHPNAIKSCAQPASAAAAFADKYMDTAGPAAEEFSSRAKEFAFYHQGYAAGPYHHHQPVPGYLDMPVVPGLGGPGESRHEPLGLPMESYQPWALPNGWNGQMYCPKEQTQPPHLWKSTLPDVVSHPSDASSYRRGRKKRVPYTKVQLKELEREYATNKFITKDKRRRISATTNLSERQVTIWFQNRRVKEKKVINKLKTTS
Sequence of E3 ubiquitin-protein ligase XIAP (Homo sapiens) (P98170 whole entry, looked up): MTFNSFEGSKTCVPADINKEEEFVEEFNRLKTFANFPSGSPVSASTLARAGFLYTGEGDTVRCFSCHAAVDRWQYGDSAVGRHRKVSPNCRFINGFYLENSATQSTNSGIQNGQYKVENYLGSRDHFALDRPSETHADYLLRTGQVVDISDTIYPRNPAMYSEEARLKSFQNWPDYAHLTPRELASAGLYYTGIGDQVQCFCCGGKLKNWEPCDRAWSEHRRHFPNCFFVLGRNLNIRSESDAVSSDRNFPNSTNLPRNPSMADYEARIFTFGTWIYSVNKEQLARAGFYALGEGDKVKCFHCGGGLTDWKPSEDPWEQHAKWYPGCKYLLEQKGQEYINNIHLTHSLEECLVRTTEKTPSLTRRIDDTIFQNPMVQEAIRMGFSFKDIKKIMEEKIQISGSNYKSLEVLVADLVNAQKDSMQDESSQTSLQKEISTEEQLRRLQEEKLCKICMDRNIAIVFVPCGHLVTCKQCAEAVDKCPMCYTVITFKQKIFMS

For the compound `CC1CC/C=C\[C@H]2OC34C=CCN(c5ccc(Cl)cc5)C(=O)[C@H]3N(CCCO)C(=O)[C@]4(C)C2C(=O)O1` (some centres undefined), the z-score is -1.08 in test [1]; 1.44 (inactive) in [2]; -0.198 (inactive) in [3]; -0.897 (inactive) in test [5]; 0.941 (inactive) in test [6]; -0.699 (inactive) in test [7]. The z-score in [8] was -0.801 (inactive); in test [9] it was -0.208; in [13] it was 0.4; in [14] it was -4.75 (inactive); in test [15], -0.226 (inactive); in test [16], 0.117 (inactive). Further, the composite z-score in test [4] was 1.44 (inactive); in test [10], -0.151; in [11], 0.412 (inactive); in test [12], 0.861.

With `CC(C)(C)N1CC=CC23O[C@@H]4/C=C\CCCOC(=O)C4[C@H]2C(=O)N(CCCCCCO)[C@@H]3C1=O` (some centres undefined), the z-score in test [1] was 0.232; in [2] it was -0.584 (inactive); in test [3], 0.702 (inactive); in test [5], 1.2 (inactive); in test [6] it was -1.13 (inactive); in [7], -0.11 (inactive). The z-score in [8] was 0.602 (inactive); in test [9], 1.06; in test [13] it was -0.136; in [14], -4.63 (inactive); in test [15] it was 0.114 (inactive); in [16], 1.32 (inactive). Also, the composite z-score is -1.58 (inactive) in test [4], -0.0795 in test [10], 0.956 (inactive) in test [11] and 0.346 in test [12].

For the compound `CC(=O)c1ccc(C(O)C2C=CC3C(=O)NC(=O)C3N2Nc2ccc(Cl)cc2Cl)cc1` (centres undefined), the z-score in test [1] was -1.16; in [2], -2.33 (inactive); in [3] it was -1.35 (inactive); in [5] it was 0.835 (inactive); in test [6], 1.39 (inactive); in test [7], 0.385 (inactive). The z-score in [8] was -1.48 (inactive); in test [9], -1.8; in [13], -0.677; in [14], -5.84 (inactive); in test [15], 0.173 (inactive); in test [16] it was 0.588 (inactive). For the same compound, the composite z-score in [4] was 1.16 (inactive); in test [10], -0.0421; in test [11], 0.187 (inactive); in test [12], 0.02.

As for `COCCOC(=O)N1C(=O)[C@@]2(c3cc(C#Cc4ccc(OC)cc4)ccc31)[C@H](c1ccc(OCCO)cc1)N1[C@H](c3ccccc3)[C@H](c3ccccc3)OC(=O)[C@H]1[C@@H]2C(=O)N1CCCCCCC1`, the z-score in [1] was -0.266; in [2], 0.376 (inactive); in test [3], 0.699 (inactive); in test [5], 2.17 (inactive); in test [6], 0.277 (inactive); in [7] it was 0.0117 (inactive). Besides, the z-score in test [8] was 1.19 (inactive); in test [9], 0.746; in [13], -2.09; in [14], -15.8 (active); in test [15], -0.318 (inactive); in [16], -0.217 (inactive). Also, the composite z-score in test [4] is -1.31 (inactive); in test [10], 0.0162; in [11] it was 0.92 (inactive); in test [12] it was 0.768.

As to `C=CC[C@@]1(C(=O)N(C)C)N=C(c2ccc(OCCCO)cc2)O[C@@H]1c1ccccc1`, the z-score in test [1] was 0.879; in test [2], -2.54 (inactive); in test [3], -0.235 (inactive); in test [5] it was 0.95 (inactive); in test [6], -0.422 (inactive); in test [7], -0.936 (inactive). The z-score is -0.649 (inactive) in test [8]; 0.267 in [9]; -0.76 in test [13]; -6.79 (inactive) in test [14]; 0.343 (inactive) in [15]; 0.0811 (inactive) in test [16]. For the same compound, the composite z-score in [4] was 0.13 (inactive); in test [10], -0.33; in [11] it was 0.98 (inactive); in test [12], 0.425.

Turning to `COc1ccc(CC[C@H](O)c2cccc(OCC(=O)OC(C)(C)C)c2)cc1`, the z-score in test [1] is 0.657; in test [2], -4.45 (inactive); in [3] it was -0.25 (inactive); in [5], 0.475 (inactive); in [6] it was 0.69 (inactive); in test [7] it was 0.791 (inactive). Besides, the z-score was 0.573 (inactive) in test [8]; -0.204 in test [9]; -1.03 in test [13]; -5.52 (inactive) in test [14]; -0.0884 (inactive) in test [15]; 0.27 (inactive) in [16]. In addition, the composite z-score is -1.82 (inactive) in [4], -0.121 in test [10], 0.809 (inactive) in test [11] and 0.662 in test [12].

As to `C=CCC(OC(C)=O)[C@@H]1[C@@H](N(Cc2cccc3ccccc23)C(=O)c2ccc(-c3ccccc3)cc2)c2cc(OCCCO)ccc2N1C(=O)c1ccc2ccccc2n1` (some centres undefined), the z-score in test [1] was -0.0049; in [2], 0.493 (inactive); in [3], 0.623 (inactive); in test [5] it was 0.35 (inactive); in test [6] it was -0.634 (inactive); in test [7], -0.267 (inactive). For the same compound, the z-score was -0.174 (inactive) in test [8]; 0.485 in test [9]; -0.198 in test [13]; -1.17 (inactive) in test [14]; 0.116 (inactive) in [15]; -0.14 (inactive) in test [16]. In addition, the composite z-score in test [4] was -0.318 (inactive); in [10], -0.0102; in test [11] it was -0.268 (inactive); in test [12], 0.0494.

With `Cc1c(-c2ccc(-c3ccc(Cl)c(Cl)c3)o2)nc(-c2ccccc2)c2c1CO[Si]2(C(C)C)C(C)C`, the z-score in test [1] is 0.368; in test [2], -0.922 (inactive); in [3] it was -2 (inactive); in test [5] it was 0.82 (inactive); in test [6], -0.569 (inactive); in test [7], 0.575 (inactive). For the same compound, the z-score is 0.462 (inactive) in [8]; -0.639 in [9]; 0.962 in test [13]; -1.48 (inactive) in test [14]; 0.0151 (inactive) in test [15]; -0.0709 (inactive) in test [16]. Moreover, the composite z-score in test [4] was -0.063 (inactive); in test [10], 0.504; in test [11] it was 0.401 (inactive); in test [12], 0.761.

Take `C=CCC(OC(C)=O)[C@@H]1[C@@H](N(Cc2ccc(-c3ccccc3)cc2)C(=O)c2ccc(C)cc2)c2cc(OCCCO)ccc2N1C(=O)c1ccc2ccccc2c1` (some centres undefined): the z-score is -0.643 in test [1]; -0.766 (inactive) in test [2]; 1.12 (inactive) in test [3]; -0.0877 (inactive) in [5]; -1.99 (inactive) in test [6]; 0.406 (inactive) in test [7]. In addition, the z-score in [8] was 0.67 (inactive); in test [9] it was 1.36; in [13], -1.26; in test [14] it was -0.819 (inactive); in test [15], -0.363 (inactive); in test [16] it was -0.221 (inactive). The composite z-score in [4] is -1.55 (inactive); in test [10], -0.0357; in [11] it was -0.654 (inactive); in test [12] it was -0.354.

Values taken from PubChem BioAssay.
